A selection: hits, their analogues and other compounds. The true share with any hit is near 5.7%.
ATXN viability: cell viability loss in ATXN counter-screen; S2 cells (HEK-293 line with an ATXN2-luciferase reporter) viability, CellTiter-Fluor protease fluorescence, 24 h; Potency, µM (highest dose often 56.7 µM), usual class: cytotoxic; 0.49% of 400,000 active; AID 651635; also: nearly all actives have a fitted effect of over 40% in size
TGFb SMAD3 inh: blocks TGF-b signaling; 1.2% of 410,000 active; Potency, µM (series often up to 46.1 µM), usual class: inhibitors; AID 588855; HepG2 CAGA-GFP TGF-b/SMAD3 reporter, GFP fluorescence, 18 h; TGF-beta stimulated, 500 pg/mL final; also: nearly all actives have a fitted effect of over 65% in size
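GFP signal (ex488/em500-530) from TGF-beta-stimulated HEPG2 CAGA-GFP cells, 500 pg/mL final, 18 h at 37 degrees C in DMEM plus 1% FBS, normalized to unstimulated and DMSO-stimulated controls.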
IL-1B inflam inh: inflammasome signaling inhibition, IL-1 beta readout; THP-1 LPS/ATP IL-1B secretion, AlphaLISA, 16 h; stronger effect = lower value; activity change, % at 57.5 µM; 4.7% of 360,000 active; AID 743279; in the data active = activity change below about -50%; inconclusive = mostly about -30% to -49%
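Secreted IL-1B measured by AlphaLISA bead assay after 16 h compound exposure of THP-1 cells; compounds (final up to 57.5 uM) added 1 h before LPS (250 ng/mL) and ATP (1.25 mM) stimulation; lower signal means less secretion.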
ATXN2 expr inh: ATXN2 expression inhibition. HEK-293 ATXN2-luciferase reporter, luminescence, 24 h. AID 1745845. 0.72% of 360,000 active. Potency, µM (titrated, usually from 57 µM), usual class: inhibitors; also: nearly all actives have a fitted effect of over 55% in size
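qHTS (up to 57 uM final) was run with 24 h compound exposure of reporter cells at 37 °C. Each well was multiplexed: SteadyGlo luminescence measured ATXN2-luciferase expression after a fluorogenic Gly-Phe-AFC viability readout (25 uM final).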
HepG2 tox: counter-screen for TGF-b inhibitors: cytotoxicity in HepG2 cells | AID 588856 | HepG2 CAGA-GFP viability, ATP luminescence, 18 h | 0.76% of 410,000 active | Potency, µM (highest dose often 46.1 µM), usual class: cytotoxic
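CellTiter-Glo luminescence gave cytotoxicity after 18 hours at 37 degrees C. The cells were HepG2 CAGA-GFP in 1% FBS DMEM, stimulated with 500 pg/mL TGF-beta after compound addition. %Activity was normalised to no-cell wells (complete cell-killing) and DMSO (no toxicity), and curves were fitted and classified.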
Hits are given with their value; . = inactive; ? = inconclusive; / = not tested or not shown; [ ] = remark or other dose. Unless noted, calls follow the shape of the dose curve; as a rule, active = well fitted curve in the direction sought with a large enough effect; inconclusive = small, poorly fitted or top-dose-only effect, or another doubt; inactive = no such curve, though single readings can be large; an effect the other way counts as inactive or inconclusive.

SMILES | ATXN viability | TGFb SMAD3 inh | IL-1B inflam inh | ATXN2 expr inh | HepG2 tox
CCOC(=O)c1ccc(N(C(=O)c2ccccc2)c2ccccc2)cc1 | / | ? | / | / | .
O=C(C[N+]1(CC#Cc2ccccc2)CCCCC1)c1ccccc1 | . | . | . | . | .
COc1ccc(C(=O)NC2CCN(S(=O)(=O)c3ccc(F)cc3)CC2)cc1 | ? | . | . | . | .
O=c1c(-c2ccc(O)cc2)coc2cc(OC3O[C@H](CO)[C@H](O)[C@H](O)[C@H]3O)cc(O)c12 (some centres undefined) | / | / | / | . | /
COc1ccc(C(=O)Nc2ccc3nc(N4CCN(C)CC4)cc(C)c3c2)c(OC)c1 | . | ? | -86 | ? | .
O=C(/C=C/c1ccccc1)N1CCN(Cc2cc(=O)n3nc(-c4ccccc4)sc3n2)CC1 | / | . | / | / | .
O=C(NC1CCCC1)c1ccc2c(=O)n(Cc3ccccc3)c(SCc3ccccc3F)nc2c1 | / | . | / | / | .
N#CSCC(=O)c1cccc2ccccc12 | . | ? | -61 | . | .
COc1ccccc1C=Cc1ccnc2ccccc12 | ? | . | -93 | . | .
CN(C)CCN(C(=O)/C=C/c1cccs1)c1nc2ccc(Br)cc2s1 | ? | . | . | / | .
COc1ccccc1C(=O)Nc1ccc2[nH]ncc2c1 | . | . | -60.8 | . | .
COc1ccc2nc(C)cc(SCC(=O)N/N=C/c3ccc(O)cc3O)c2c1 | ? | . | ? | ? | .
O=C(CCCN1C(=O)S/C(=C\C=C\c2ccccc2)C1=O)Nc1ccc(O)cc1 | ? | . | -78 | . | .
Cc1ccc(S(=O)(=O)N(C)CC(=O)N2CCN(Cc3ccc4c(c3)OCO4)CC2)cc1 | . | . | ? | . | .
c1ccc(CN2CCN(C(c3ccccc3)c3nnnn3Cc3ccccc3)CC2)cc1 (centres undefined) | . | ? | -58.4 | . | .
CCN(CC)CCSc1nnc2c3ccccc3n(Cc3ccccc3)c2n1 | ? | ? | . | . | .
Fc1ccc(CNC(=S)Nc2cccc(Cl)c2)cc1 | . | ? | -90.5 | . | .
COc1cccc2c(SCC(=O)N/N=C/c3ccc(O)cc3O)cc(C)nc12 | . | . | -88 | ? | .
COc1ccc(Cl)cc1NC(=O)Cn1nnc2sc(-c3ccccc3)cc2c1=O | ? | . | / | . | .
O=C(CN1CCCC1)Nc1ccccc1Sc1ccccc1 | . | . | . | . | .
COc1cccc(CNc2ncnc3c2nnn3C)c1 | / | . | / | / | .
CCc1ccccc1NC(=O)Nc1nnc(N(C)Cc2ccccc2)s1 | / | 12.6µM | / | / | .
CN(C)c1ccc(Nc2nc(N)c([N+](=O)[O-])c(N3CCOCC3)n2)cc1 | . | . | -87 | . | .
CSc1nc(N(C)CCO)c2sc3nc(-c4ccco4)c4c(c3c2n1)CCC4 | . | . | . | . | .
CN(C)S(=O)(=O)Oc1cccc(C(=O)Nc2cccc(Cl)c2)c1 | . | . | -55.7 | . | .
SMILES | ATXN viability | TGFb SMAD3 inh | IL-1B inflam inh | ATXN2 expr inh | HepG2 tox
Cc1ccc(O)c(NC(=O)c2cc(-c3ccc(F)cc3)on2)c1 | . | . | ? | . | .
Cc1ccccc1C(=O)N1CCc2c([nH]c3ccccc23)C1C(F)(F)F (centres undefined) | . | ? | -54.7 | . | .
Cc1ccc2nc(SCC(=O)N3CCC4(CC3)CC4C(=O)Nc3ccc(F)c(F)c3)[nH]c2c1 (centres undefined) | . | / | / | / | /
Cc1nnsc1S(=O)c1ccc(Br)cc1 (centres undefined) | . | . | . | . | .
O=C(NCCOc1ccc(F)cc1)c1ccccc1SCc1ccccc1 | . | . | -108.1 | .[11.3 µM] | .
CCC1C(=NO)C(CC)C(c2ccccc2)NC1c1ccccc1 (centres undefined) | ? | ? | -51 | ? | .
COc1ccccc1NC(=O)c1sc2nc(-c3cc4cc(Cl)ccc4oc3=O)[nH]c(=O)c2c1C | / | . | / | / | .
NS(=O)(=O)c1ccc(CCNCc2cc(Br)ccc2OCc2ccccc2)cc1 | . | ? | -54 | . | .
CCCCCCCCCCCCCCCCn1cc[n+](CC(C)=O)c1 | 30µM | 20µM | . | ? | .
Cc1cccc(NC(=O)C(=O)NCC(c2cccnc2)N2CCc3ccccc3C2)c1C (centres undefined) | / | . | / | / | .
CCOc1cc(/C=C2/C(=O)ON=C2C)ccc1OCc1ccccc1 | ? | . | . | . | .
O=C(CC1C(=O)NCCN1Cc1ccc(-c2ccccc2)cc1)NC1CCC1 (centres undefined) | . | . | . | / | .
CCCCCCn1c(COc2ccccc2F)nnc1SCC(=O)N1c2ccccc2NC(=O)C1(C)C | ? | ? | -57 | ? | .
C(/Oc1ccccc1)=C1\Nn2c(nnc2-c2cc(-c3ccccc3)n[nH]2)S1 | / | . | / | / | .
O=S(=O)(c1ccc(-c2csc(=Nc3ccc(OC(F)(F)Cl)cc3)n2CCCO)cc1)N1CCCC1 | / | 3.5µM | / | / | .
c1ccc2c(c1)C1=NCCN1c1ccccc1-2 | . | 10µM | -105 | / | .
Cc1ccc(C)c(Sc2ccc(NC(=O)CCl)cc2)c1 | ? | ? | -88 | ? | .
Cc1cccc(NNC(=O)C(=O)NNc2cccc(C)c2)c1 | . | . | . | / | .
COc1cc(/C=C2\C(=O)ON=C2c2ccccc2)cc(OC)c1OC | . | . | -117 | . | .
C[C@@H]1NC(=O)[C@@H](N)CNC(=O)[C@H](C2CCNC(N)=N2)NC(=O)/C(=C/NC(N)=O)NC(=O)[C@H](CNC(=O)C[C@@H](N)CCCN)NC1=O (some centres undefined) | . | / | / | / | /
COc1ccc(-n2cc(-c3ccccc3)c3c(NC4CCCCC4)ncnc32)cc1 | / | . | / | / | .
CCNC(=O)CCCC=CC[C@@H]1[C@H](C=CC(O)CCc2ccccc2)[C@@H](O)C[C@@H]1O (some centres undefined) | / | / | / | . | /
COC(=O)C1=C(C)N(Cc2ccccc2)C(=NCc2ccccc2)N[C@H]1c1ccccc1 | ? | ? | ? | ? | 14.1µM
CC1=C(C(=O)Nc2ccccc2C)C(c2cccs2)n2nc(SCc3ccccc3)nc2N1 (centres undefined) | ? | ? | / | ? | .
CC(=O)O[C@H]1[C@@H](O)[C@H](O)[C@H](Oc2c(O)c(C)c3c4c2[C@@H](C)CC[C@@H]4[C@@H](C)C[C@H]3C=C(C)C)O[C@H]1C | ? | 11.2µM | . | ? | .
SMILES | ATXN viability | TGFb SMAD3 inh | IL-1B inflam inh | ATXN2 expr inh | HepG2 tox
CCC(CC)NC(=O)Nc1cccc(C)c1C | . | . | . | / | .
Nc1c(N(CCC2=CCCCC2)C(=O)COc2ccc(F)cc2)c(=O)[nH]c(=O)n1Cc1ccccc1 | / | 7.9µM | ? | ? | 8.9µM
Cc1ccc(C2Nc3ccc4ccccc4c3C3=C2C(=O)CC(C)(C)C3)o1 (centres undefined) | . | . | -52 | . | .
Cc1ccc(-c2csc(NC(=O)c3ccc(-c4ccccc4)cc3)n2)o1 | ? | 13µM | . | . | .
CCOc1ccc(CCN2C(=S)N([C@@H](CC(C)C)CN3CCCC3CN3C(=S)NC[C@@H]3Cc3ccccc3)C[C@@H]2CC(C)C)cc1 (some centres undefined) | ? | / | . | ? | /
O=C(NCCNC1CCC(c2ccccc2)CC1)c1cccs1 (centres undefined) | / | . | -72 | . | .
O=C(/C(=C/O)N=Nc1ccccc1)c1ccncc1 | . | . | . | . | .
CNc1cccc(-c2ccc(C(C)=O)s2)n1 | . | . | . | . | .
CC(=O)c1cccc(NC(=O)COc2ccccc2C(=O)Nc2ccccc2)c1 | / | . | / | / | .
Cc1cc(NC(=O)c2cncc(Br)c2)ccc1NC(=O)c1cc2ccccc2o1 | 16µM | . | ? | ? | .
COc1ccc(C(=O)Nc2cccc(-c3cn4ccsc4n3)c2)c(OC)c1 | / | ? | / | / | .
O=c1cc(CSc2nnc(-c3cccs3)n2Cc2ccccc2)nc2sc3ccccc3n12 | ? | . | -51.1 | . | .

High-throughput results: PubChem, National Center for Advancing Translational Sciences (NCATS)
